# Reference: PubChem BioAssay
# Biological target: Focal adhesion kinase 1 (Homo sapiens) (UniProt Q05397)
# Assay: small-molecule microarray binders of FAK, primary screen, biochemical, 635/667 nm fluorescence, BSA, DTT (AID 1130);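 also: composite of spot emission at 667 nm and signal to noise over triplicate slides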
# Conditions: PTK2 binding, 635 nm fluorescence, higher = more signal
# Sequence of Focal adhesion kinase 1 (Homo sapiens) (Q05397 whole entry, looked up): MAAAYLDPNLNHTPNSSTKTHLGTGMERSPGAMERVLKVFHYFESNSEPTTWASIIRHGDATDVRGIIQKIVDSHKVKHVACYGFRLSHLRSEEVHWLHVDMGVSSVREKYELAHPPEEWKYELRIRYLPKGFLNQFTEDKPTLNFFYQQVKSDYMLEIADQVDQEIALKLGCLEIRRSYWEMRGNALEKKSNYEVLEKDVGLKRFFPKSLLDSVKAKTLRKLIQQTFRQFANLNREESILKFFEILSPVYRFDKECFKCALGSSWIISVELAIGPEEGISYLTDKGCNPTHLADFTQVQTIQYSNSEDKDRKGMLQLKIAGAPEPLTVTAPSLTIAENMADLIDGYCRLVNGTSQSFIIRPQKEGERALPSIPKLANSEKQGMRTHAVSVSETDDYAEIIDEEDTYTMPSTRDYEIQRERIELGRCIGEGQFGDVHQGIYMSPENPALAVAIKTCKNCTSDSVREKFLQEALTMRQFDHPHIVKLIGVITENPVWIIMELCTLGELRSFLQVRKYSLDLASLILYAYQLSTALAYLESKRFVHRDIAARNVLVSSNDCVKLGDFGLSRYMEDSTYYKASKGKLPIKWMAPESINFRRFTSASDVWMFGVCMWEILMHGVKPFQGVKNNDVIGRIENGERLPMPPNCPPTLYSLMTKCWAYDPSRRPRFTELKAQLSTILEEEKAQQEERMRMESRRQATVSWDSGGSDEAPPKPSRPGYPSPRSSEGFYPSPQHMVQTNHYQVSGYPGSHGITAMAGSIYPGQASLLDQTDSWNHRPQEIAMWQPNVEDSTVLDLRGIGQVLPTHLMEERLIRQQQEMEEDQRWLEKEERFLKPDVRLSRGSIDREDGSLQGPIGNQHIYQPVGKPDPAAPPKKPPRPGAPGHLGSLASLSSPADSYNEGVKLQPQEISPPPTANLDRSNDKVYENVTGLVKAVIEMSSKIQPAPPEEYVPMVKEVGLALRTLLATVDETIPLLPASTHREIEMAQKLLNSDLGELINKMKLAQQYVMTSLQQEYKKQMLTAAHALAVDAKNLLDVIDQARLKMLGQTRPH
row,SMILES,composite z-score
1,COCC#Cc1ccc([C@@H]2N[C@H](C(=O)O)CC[C@H]2C)cc1,0.547
2,C#CCCCON=C1[C@H]2CCn3c(=O)n([C@@H](CC)c4ccccc4)c(=O)n3[C@H]2[C@H](O)[C@@H]2O[C@H]12,0.235
3,O=C1CCCC=C1C(O)C1CCCCC1 (configuration not stated),-0.365
4,C[C@@H](c1ccccc1)N1C(=O)[C@H]2[C@H]3[C@H](O)[C@H](O)CC(=NOC[C@@H](O)COCc4ccco4)[C@H]3CC[C@H]2C1=O,-0.546
5,CCOC(=O)[C@H](CC(C)C)NC(=O)CCC1CC(OC(=O)NCCc2ccc(F)cc2)CC2(CCCC(COC(=O)NCc3cccc4ccccc34)O2)O1 (some centres not stated),0.2
6,COC(=O)[C@H](C)NC(=O)CCC1CC(OC(=O)NCCc2ccc(F)cc2)CC2(CCCC(COC(=O)NCCc3ccccc3OC)O2)O1 (some centres not stated),0.0694
7,CCOC(=O)CCN1C(=O)[C@H]2[C@H]3[C@H](O)[C@H](O)CC(=NOCC(C)C)[C@@H]3CC[C@H]2C1=O,-0.286
8,CC[C@@H](c1ccccc1)n1c(=O)n2n(c1=O)[C@H]1[C@H](O)[C@@H]3O[C@@H]3C(=NOCc3ccccc3)[C@H]1CC2,-0.207
9,COc1ccc(O[C@H]2C=C[C@@H](c3ccccc3)O[C@@H]2CON=C(C)CCN2CCCc3nc(C)c(C)cc32)cc1,0.0143
10,COC(OC)[C@@H](C)[C@H](OC)[C@@H](C)[C@H](OC)c1ccccc1,-0.043
11,CC(CCN1CCc2nc(-c3ccccc3)c(-c3ccccc3)cc2C1)=NO[C@@H](C)c1cc(-c2c(C)cc(C)cc2C)no1,-0.228
12,CO[C@H]1COC(=O)CCC[C@H](C)[C@H](OC)COC(=O)CC=C[C@@H]1C,-0.0022
